STAT3 SMM = STAT3 binders, primary screen, biochemical, small molecule microarray, single point, set 2; calls only; His-STAT3 binding, anti-His fluorescence; 17,000 tested, 0.2% active; Signal transducer and activator of transcription 3 (Homo sapiens), P40763;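 active = compounds whose four printed spots each show fluorescence over background unusually high for their array block, chance value under 7%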
Target sequence (P40763 whole entry, looked up): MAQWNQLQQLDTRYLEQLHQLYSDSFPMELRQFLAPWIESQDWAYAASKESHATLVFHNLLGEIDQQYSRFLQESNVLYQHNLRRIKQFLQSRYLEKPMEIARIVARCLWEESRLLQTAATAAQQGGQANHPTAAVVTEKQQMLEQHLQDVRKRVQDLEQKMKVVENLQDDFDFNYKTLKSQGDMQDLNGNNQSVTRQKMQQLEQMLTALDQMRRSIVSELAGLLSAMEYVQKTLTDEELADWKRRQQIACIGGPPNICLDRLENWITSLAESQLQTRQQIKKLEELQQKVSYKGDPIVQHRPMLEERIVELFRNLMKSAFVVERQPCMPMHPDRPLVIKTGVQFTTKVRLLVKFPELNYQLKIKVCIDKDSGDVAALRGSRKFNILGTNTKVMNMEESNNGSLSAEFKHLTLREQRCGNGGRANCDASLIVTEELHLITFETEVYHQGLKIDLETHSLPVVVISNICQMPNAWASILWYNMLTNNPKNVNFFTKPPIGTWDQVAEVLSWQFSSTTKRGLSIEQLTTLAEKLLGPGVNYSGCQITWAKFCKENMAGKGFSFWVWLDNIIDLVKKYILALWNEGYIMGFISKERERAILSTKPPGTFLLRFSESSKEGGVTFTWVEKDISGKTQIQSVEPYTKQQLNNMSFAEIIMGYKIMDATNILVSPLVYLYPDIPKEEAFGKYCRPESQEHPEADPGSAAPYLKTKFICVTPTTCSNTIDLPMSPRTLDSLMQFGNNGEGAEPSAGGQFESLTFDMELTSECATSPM
NFkB binder = binders of NF-kB p50 subunit, primary screen, biochemical, small molecule microarray, anti-His fluorescence; AID 624139, 2012; 17,000 tested, 1.3% active; Nuclear factor NF-kappa-B p105 subunit (Homo sapiens), P19838; calls only; anti-His fluorescence binding;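 active = spot fluorescence over background significantly raised, with a chance value under 7% in all four replicate spots of the compound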;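 note: probe protein is his-tagged human p50 processed subunit at 1 µg/ml; raw spot fluorescence signals with no normalization applied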
mut p53 SMM = binders of human mutant p53, primary screen, biochemical, small molecule microarray, anti-GST fluorescence; 17,000 tested, 0.4% active; AID 624136, 2012; small molecule microarray binding; mutant tumor protein p53 (GST-tagged), Homo sapiens; calls only;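 active = compounds whose four printed spots each glow above background more than chance allows, each with a p-value under 7%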
Myc binder = binders of human c-Myc, primary screen, biochemical, small molecule microarray, anti-His fluorescence; AID 624141, 2012; calls only; His-c-Myc binding; 17,000 tested, 1.5% active;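 active = spot fluorescence over background with P-value below 7% in all four replicate spots, showing protein binding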;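 note: score is binary with 100 for all four spots passing and 0 otherwise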
An asterisk follows results filed as active; i = inactive; + = active, no number. Compounds with a hit are over-represented: about 2.1% of the library has one in this group of screens.

SMILES | STAT3 SMM | NFkB binder | mut p53 SMM | Myc binder
COc1cc2c(cc1OC)CN(C(=O)[C@H]1[C@@H]3C(=O)O[C@@H](c4ccccc4)[C@@H](c4ccccc4)N3[C@@H](c3ccccc3OCCO)[C@]13C(=O)Nc1ccc(C#CC4=CCCCC4)cc13)CC2 | i | + | i | i
C[C@H](CO)N1C[C@H](C)[C@@H](CN(C)CC2CC2)Oc2c(NC(=O)Nc3ccc(C(F)(F)F)cc3)cccc2C1=O | i | i | i | i
COC(=O)C(O)(c1ccc(NC(=S)NC(=O)c2ccc(Cl)cc2Cl)c(OC)c1)C(F)(F)F (stereo not drawn) | i | i | i | i
C[C@H](CO)N1C[C@H](C)[C@@H](CN(C)C(=O)Nc2ccc(C(F)(F)F)cc2)Oc2c(NC(=O)NC3CCCCC3)cccc2C1=O | i | + | i | +
C[C@@H]1CN([C@@H](C)CO)C(=O)c2cccc(NC(=O)Nc3ccccc3)c2O[C@@H]1CN(C)C(=O)NC1CCCCC1 | i | i | i | i
COc1ccc2nc(Nc3nc(C)c(CCC(C)C)c(=O)[nH]3)nc(C)c2c1 | i | + | i | i
CC(C)NC(=O)N(C)C[C@H]1OCCCC[C@H](C)Oc2ccc(NC(=O)Nc3ccc(C(F)(F)F)cc3)cc2C(=O)N([C@H](C)CO)C[C@H]1C | i | + | i | i
O=C(Cn1cc(CN2C(=O)COC[C@H]2c2ccccc2)nn1)Nc1nccs1 | i | i | + | i
C[C@@H]1CN([C@@H](C)CO)C(=O)c2cccc(NC(=O)Nc3ccc(C(F)(F)F)cc3)c2O[C@H]1CN(C)C(=O)NC1CCCCC1 | + | i | i | i
O=C1c2c(O)cc(O)c([C@@H]3C(=O)c4c(O)cc(O)cc4O[C@H]3c3ccc(O)cc3)c2O[C@@H](c2ccc(O)cc2)[C@@H]1O | i | i | i | i
Cc1noc(C)c1S(=O)(=O)Nc1ccc2c(c1)C(=O)N([C@H](C)CO)C[C@H](C)[C@@H](CN(C)C(=O)NC(C)C)OCCCC[C@H](C)O2 | i | + | i | i
N#Cc1c(NC(=S)NC(=O)c2cncc(Br)c2)sc2c1CCCC2 | i | i | i | i
COC(=O)C(CC#Cc1ccc2c(c1)[C@]1(C(=O)N2)[C@H](C(=O)N2CCCCCCC2)[C@H]2C(=O)O[C@H](c3ccccc3)[C@H](c3ccccc3)N2[C@@H]1c1ccccc1OCCO)C(=O)OC | i | + | i | i
CSCC(NS(=O)(=O)c1ccc(Br)cc1)C(=O)O (stereo not drawn) | i | + | i | +
COc1cc(-c2nc3ccccc3s2)cc(Br)c1OCC(=O)O | i | i | i | +
Cc1noc(C)c1NC(=O)Nc1ccc2c(c1)C(=O)N([C@@H](C)CO)C[C@H](C)[C@H](CN(C)C(=O)C1CCCCC1)OCCCC[C@H](C)O2 | i | i | i | i

Assay outcomes as filed in PubChem.
